PubChem BioAssay (NCATS)
Inconclusive results are not listed. Active and inactive are the calls of the source. Calls follow the shape of the dose curve; as a rule, active = well fitted inhibition curve with a large enough effect; inconclusive = small, poorly fitted or top-dose-only effect, or effect the other way; inactive = flat fitted curve, though single readings scatter.

Assay: qHTS for Inhibitors of Plasmodium falciparum (CP250) proliferation (AID 504320)
Conditions: P. falciparum CP250 in erythrocytes, SYBR Green DNA, 72 h; series mostly up to 6.7 µM; activity change, negative = inhibition: at the top concentration
Source text: Plasmodium falciparum is a virulent malarial parasite that kills 1-2 million people worldwide each year. Malaria not only inflicts tremendous suffering and morbidity on the human population, but has dramatically influenced the course of civilization with profound sociological and economic implications (Shah, S. 2010). Transmitted by mosquitoes, the sporozoite form of the parasite enters the blood stream to infect hepatocytes, where they become merozoites that infect red blood cells (erythrocytes). Within erythrocytes, merozoites begin a […] cycle of growth and division, after which the parasite is released to infect new red blood cells. Gametocytes, which form within erythrocytes as well, circulate in the bloodstream and are ingested by the mosquito, thereby completing the life cycle (see CDC website). To profile malarial lines for differential chemical responses and to identify inhibitors of malarial growth, an assay that measures P. falciparum growth and replication within erythrocytes was employed. This assay uses a DNA binding fluorescent dye (SYBR Green) to detect parasite DNA following cell lysis. Because mature erythrocytes lack DNA, only Plasmodium-derived DNA is detected. The P. falciparum line cp250, derived from a malarial isolate from Cambodia, (Mu, J., et al. 2010) was added to the panel of lines, Dd2, HB3, 7G8 and GB4 in this study. Laboratory of Assay Development and Screening Technology [ADST] and NIH Chemical Genomics Center [NCGC] Boston University, Chemistry Department, Center for Chemical Methodology and Library Development [CMLD-BU] NIH National Institute of Allergy and Infectious Diseases [NIAID]
ADST Assay Protocol Summary: The 1536-well SYBR Green viability assay was based on the method of Bennett et al (2004) and described previously in 1536-well format (Yuan J., et al. 2009). For screening 3 ul culture medium was dispensed into 1536 well black clear bottom plates (Aurora Biotechnologies) using a Multidrop Combi (Thermo Fisher Scientific Inc.), 23 nL compounds in DMSO were added by a pin transfer (Cleveland, P.H. and Koutz, P.J, 2005) using a pin tool-based delivery system (Kalypsys), and 5 ul of erythrocytes infected with P. falciparum one of five lines (cp250, Dd2, HB3, 7G8 or GB4, 0.3% parasitemia, 2.5% hematocrit final concentration) were added. The plates were incubated at 37C in a humidified incubator in 5% CO2 for 72 h, and 2 ul lysis buffer (20 mM Tris HCl, 10 mM EDTA, 0.16% saponin, 1.6% triton X, 10X SYBR Green I (supplied as 10,000X final concentration by Invitrogen) was added to each well. The plates were mixed for 25 sec with gentle shaking and incubated overnight at room temperature in the dark. The following morning, fluorescence intensity at 485(14) nm excitation and 535(25) nm emission wavelengths was measured on an EnVision (Perkin Elmer) plate reader. Plate reads were normalized relative to the control inhibitor (0.29 uM artemisinin) and vehicle (DMSO) wells present on each plate and then corrected by an algorithm using vehicle-only control plates at the beginning and end of the compound plate stack. References Shah, S. (2010). The Fever: how malaria has ruled humankind for 500,000 years. New York, Sarah Crichton Books. CDC web site, http://www.cdc.gov/malaria/about/biology/index.html Mu, J., Myers, R.A., Jiang, H., Liu, S., Ricklefs, S., Waisberg, M., Chotivanich, K., Wilairatana, P., Krudsood, S., White, N.J., et Plasmodium falciparum genome-wide scans for positive selection, recombination hot spots and resistance to antimalarial drugs Nature Genetics 2010, 42, pp 268-271 Bennett TN, Paguio, M., Gligorijevic, B., Seudieu, C., Kosar, A. D., Davidson, E., and Roepe, P. D. Novel, rapid, and inexpensive cell-based quantification of antimalarial drug efficacy Antimicrobial Agents Chemother. 2004, 48(5): pp 1807-10 Yuan J, Johnson RL, Huang RL, Wichterman J, Jiang HY, Hayton K, Fidock DA, Wellems TE, Inglese J, Austin CP, Su XZ. […]

Activity change, negative = inhibition, inactive:
C[C@H]1COC(=O)[C@H](Cc2ccccc2)NC(=O)[C@@H](C)COC(=O)[C@H](Cc2ccccc2)NC1=O 0.591%
C=CCN1C(=O)[C@]2(O[C@H](C)CC3=CCCC32)c2c(Br)cccc21 (stereo not given in full) 1.5%
COC(=O)CC=C[C@@H](C)[C@@H](C=NOC[C@@H](O)COCc1ccco1)NS(=O)(=O)c1ccc(C)cc1 -14.2%
CCCC[C@]12Cc3cc(C#N)ccc3[C@H](O1)c1c(cc(C)n(Cc3ccccc3)c1=O)O2 -4.47%
COC(=O)C(C(=O)OC)[C@@H]1O[C@@]23COC=C[C@]2(C)[C@@H]3c2ccccc21 0.688%
C=C(C(=O)C(C)(C)O)C(O)c1ccc([N+](=O)[O-])cc1 (stereo not given) 9.08%
COC(=O)C1(C(=O)OC)CC=CCc2ccccc2[C@H]1C[N+](=O)[O-] -0.669%
COc1cccc2c1[C@H](C=Cc1ccccc1)[C@@H]([C@H](O)COC(C)=O)OC2 1.78%
CC(=O)OC[C@H]1O[C@@H](ON=C(C)CCN2CCCCc3nc(C)c(C)cc32)[C@H](OC(C)=O)[C@@H](OC(C)=O)[C@H]1OC(C)=O -16.1%
Cc1cc(C)c2c(c1)CO[C@H]([C@H](O)CO)[C@H]2C=Cc1ccccc1 0.757%
COC(=O)C1=C(C)N(Cc2ccccc2)C(=NCCCCO)NC1c1cccc(F)c1 (stereo not given) -1.67%
CC1(C)O[C@@H](C(O)(c2cc(C(F)(F)F)cc(C(F)(F)F)c2)c2cc(C(F)(F)F)cc(C(F)(F)F)c2)[C@H](C(O)(c2cc(C(F)(F)F)cc(C(F)(F)F)c2)c2cc(C(F)(F)F)cc(C(F)(F)F)c2)O1 2.59%
CCOC(=O)CN1C(=O)C2(CC(C)=C[C@@H](C)O2)c2c(Br)cccc21 (stereo not given in full) 5.76%
OC[C@H]1O[C@H](c2ccccc2)C=C[C@H]1OCc1cccc(Br)c1 -2.3%
C=CCCCC=C(C)[C@H](OCc1ccc(OC)cc1)[C@H](CCC=C(C)C(N)=O)OC -11.7%
C[C@H]1COc2c(N3CCN(C)CC3)c(F)cc3c(=O)c(C(=O)NCc4ccco4)cn1c23 -1.61%
C=C(C(C)=O)C(O)c1ccc(C(F)(F)F)cc1 (stereo not given) -1.02%
C=C(Nc1ccc(OC)cc1)C(=O)OC 6.26%
C[C@@H]1CC2CCC[C@@H]2[C@]2(O1)C(=O)Nc1cccc(Br)c12 (stereo not given in full) -2.82%
Cc1cc2c(nc1C)CCCCN2C[C@H](C)ON=C1[C@H]2CCn3c(=O)n(-c4ccccc4)c(=O)n3[C@@H]2[C@H](O)[C@@H]2O[C@H]12 -14.8%
COc1ccc2c(c1)O[C@@H](c1ccc3c(c1)OCO3)[C@H](OC(=O)Nc1ccc(C)c(Br)c1)C2=O 0.938%
C=CCOC(=O)N[C@H](c1ccco1)C(C(C)=O)C(C)=O 6.27%
CON(C)C(=O)c1nnc2c3ccccc3n(S(=O)(=O)c3ccc(C)cc3)c2n1 0.974%
C=CCC12C=C(OC)C(=O)C(C1=O)C1c3ccccc3CC12 (stereo not given) -7.54%
COc1ccc2c(c1)C(=O)[C@H](OC(=O)Nc1cc(OC)c(OC)c(OC)c1)[C@@H](c1ccc(OC)c(Br)c1)O2 2.36%
COC(=O)C1=C(C)N(Cc2ccccc2)C(=S)NC1CCc1ccccc1 (stereo not given) -1.72%
COCC=CC1=CC2=CC(=O)C(C)(OC(=O)c3cnc4ccccc4n3)C(=O)C2=CN1Cc1ccc(OC)cc1 (stereo not given) 3.05%
CCN1C(=NCCc2ccccn2)NC(c2cccs2)C(C(=O)OC)=C1C (stereo not given) -29.5%
COc1ccc(C=CNC(=O)c2ccc(OC)cc2)cc1 -11.5%
COC(=O)C1=C(C(=O)OC)[C@@H]2N(Cc3ccccc3)c3ccccc3[C@@]23C[C@@H](CO)N=C3N1 6.09%
C=CCN1C(=O)CC[C@@]23C1=NC(C(=O)OC)=C(C(=O)OC)[C@@H]2N(CC#CC)c1ccccc13 4.42%
CC(C)=NOCc1ccc(-c2cn([C@@H]3COC[C@@H]3O)nn2)cc1 4.09%
O=C(NC(CC1=CCCCC1)c1ccc2ccccc2c1)C(F)(F)F (stereo not given) 4.82%

Potency, inactive:
COC(=O)C1=C(C(=O)OC)[C@@H]2N(Cc3ccccc3)c3ccccc3[C@@]23C[C@@H](C(=O)OC)N(C(=O)c2cc(C)oc2C)C3=N1
CC1(OC(=O)C2CCCC2)C(=O)C=C2C=C(c3ccsc3)N(c3cccc(C#N)c3)C=C2C1=O (stereo not given)
COC(=O)N1C(C)=Cc2ccccc2C1CC(C)=O (stereo not given)
CC1(OC(=O)C2CCCC2)C(=O)C=C2C=C(c3ccsc3)N(CCc3ccccn3)C=C2C1=O (stereo not given)
C[C@H](NC(=O)N1CCc2nc(COc3ccccc3)c3c(c2C1)CO[C@@H](C)C3)c1ccccc1
CCOC(=O)N1C2=NC(C(=O)OC)=C(C(=O)OC)[C@@H]3N(Cc4ccccc4)c4ccccc4[C@]23C[C@H]1C(=O)OC
COC(=O)CCCC1=CC2=CC(=O)C(C)(OC(=O)c3cccs3)C(=O)C2=CN1C1CCCC1 (stereo not given)
